# Reference: the supplement of paper PMC3545927
# The list shows a part of the results. No count for the full screen is at hand.
# Target: furin, P09958
# Assay: furin cleavage Z-score vs untreated control; higher = more cleavage, active = 3.5 or more, inactive = 1 or less, 8 variable residues between constant flanks
# Summary of the method: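 The cleavage Z-score is the log read count relative to furin-free reactions, lowess-adjusted and scaled by median absolute deviation. Counts came from sequencing DNA released from bead-bound 8-mer peptide–cDNA fusions after digestion with purified furin for 7.5, 15 or 30 min.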
# 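Also: purified furin at 1:10 enzyme:substrate in 50 mM HEPES pH 7.5.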
# Sequence of furin, P09958 (P09958 whole entry): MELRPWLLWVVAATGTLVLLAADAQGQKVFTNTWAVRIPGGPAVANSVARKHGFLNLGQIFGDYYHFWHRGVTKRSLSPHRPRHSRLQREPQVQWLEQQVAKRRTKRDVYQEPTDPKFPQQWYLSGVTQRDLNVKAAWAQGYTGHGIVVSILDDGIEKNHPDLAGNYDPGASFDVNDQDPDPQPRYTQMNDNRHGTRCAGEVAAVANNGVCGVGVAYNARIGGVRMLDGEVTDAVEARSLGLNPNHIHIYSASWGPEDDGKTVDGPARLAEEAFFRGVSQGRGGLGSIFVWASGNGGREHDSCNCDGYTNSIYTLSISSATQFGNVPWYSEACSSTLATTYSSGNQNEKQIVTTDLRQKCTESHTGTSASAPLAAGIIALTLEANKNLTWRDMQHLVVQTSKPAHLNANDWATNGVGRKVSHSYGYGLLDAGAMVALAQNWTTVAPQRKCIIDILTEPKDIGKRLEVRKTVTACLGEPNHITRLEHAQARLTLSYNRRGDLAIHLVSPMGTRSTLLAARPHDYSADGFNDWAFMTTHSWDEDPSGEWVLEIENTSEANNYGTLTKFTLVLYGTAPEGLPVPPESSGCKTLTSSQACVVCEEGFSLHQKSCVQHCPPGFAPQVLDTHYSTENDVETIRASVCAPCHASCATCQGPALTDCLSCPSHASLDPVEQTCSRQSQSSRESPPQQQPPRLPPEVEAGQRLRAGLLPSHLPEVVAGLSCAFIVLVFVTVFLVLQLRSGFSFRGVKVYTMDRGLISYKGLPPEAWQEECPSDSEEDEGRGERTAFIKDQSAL
Sequence,furin cleavage Z-score (7.5 min),furin cleavage Z-score (15 min),furin cleavage Z-score (30 min)
CASTPCSAELAGNASASA [HC2552],-0.156 (inactive),0.767 (inactive),0.789 (inactive)
CAGLEVVTSTAGNASASA [HC2276],1.36,-0.694 (inactive),-0.958 (inactive)
CASILGIGTVAGNASASA [HC823],-0.809 (inactive),0.141 (inactive),-0.562 (inactive)
CAAYAQQTRGAGNASASA [HC676],0.0125 (inactive),0.047 (inactive),1.9
CAKAVDFIPVAGNASASA [HC756],-0.823 (inactive),-0.464 (inactive),-0.656 (inactive)
CATPGLPVCQAGNASASA [HC933],0.0348 (inactive),-0.269 (inactive),0.151 (inactive)
CATPQRLRRQAGNASASA [FS-570],7.8 (active),8.92 (active),4.33 (active)
CAEVVTSTWFAGNASASA [HC2247],-0.0997 (inactive),1.76,0.942 (inactive)
CAAMRRLKRRAGNASASA [FS-1304],8.73 (active),7.83 (active),8.17 (active)
CALRRRLKRRAGNASASA [FS-361],7.56 (active),7.31 (active),5.73 (active)
CAIFLRLKRRAGNASASA [FS-800],3.63 (active),3.18,3.43
CAETRRERRRAGNASASA [FS-1121],3.87 (active),4.13 (active),4.7 (active)
CARFLRHTGRAGNASASA [FS-1701],2.28,1.08,0.702 (inactive)
CAREQRERRRAGNASASA [FS-1155],0.997 (inactive),2.01,2.01
CASDVVCCSMAGNASASA [HC2117],1.61,-1.16 (inactive),0.074 (inactive)
CAMEEGSQHLAGNASASA [HC2],-0.0457 (inactive),-0.462 (inactive),1.87
CAYVTGMTTDAGNASASA [HC1211],-0.923 (inactive),-0.868 (inactive),-1.18 (inactive)
CAQDAVSRTQAGNASASA [HC900],-0.887 (inactive),-1.13 (inactive),-1.41 (inactive)
CADLEVVTSTAGNASASA [HC2271],-1.06 (inactive),0.142 (inactive),-0.409 (inactive)
CAGYIPLVGAAGNASASA [HC228],-0.438 (inactive),-0.464 (inactive),-0.124 (inactive)
CALEHRRMRRAGNASASA [FS-349],11 (active),10.5 (active),9.29 (active)
CALRRRMRRRAGNASASA [FS-1368],3.44,4.48 (active),4.37 (active)
CASTPCSAGLAGNASASA [HC2556],-0.924 (inactive),-0.11 (inactive),-0.471 (inactive)
CAWEECSQHLAGNASASA [HC1668],2.53,0.743 (inactive),0.0767 (inactive)
CAGTPCSAHLAGNASASA [HC2476],-0.662 (inactive),-0.917 (inactive),-0.0259 (inactive)
CAATPCSGSWAGNASASA [HC1823],-0.934 (inactive),-0.493 (inactive),-0.88 (inactive)
CAEHVTSTWVAGNASASA [HC2175],-1.96 (inactive),1.55,0.829 (inactive)
